Test results as given in article PMC7862700, “An all-to-all approach to the identification of sequence-specific readers for epigenetic DNA modifications on cytosine”.

Target: ELF4 (Homo sapiens, UniProt Q99607 1-663)
Assay: DAPPL (digital affinity profiling via proximity ligation, sequencing); 10 mM Tris-HCl pH 7.5, 50 mM NaCl, 1 mM DTT, 4% glycerol, room temperature, 30 min; GST-TFs on glutathione beads, 16-mer random dsDNA library, 0.1% formaldehyde crosslink after washing; high values mean tight binding
Details: protein: recombinant; tags: N-terminal GST; dsDNA, one strand shown
Method in brief: (§1)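 The binding signal reported is, for every hexamer, its read frequency for a factor over its read frequency for the tag-only sample. Reads came from pools of yeast-expressed, GST-fused human transcription factors on glutathione beads, barcoded with DNA and mixed with that sample, which were incubated with 200 nmole of a random double-stranded 16-mer DNA library in Tris/NaCl/DTT/glycerol buffer at room temperature for 30 min. After washing, the pools were crosslinked with 0.1% formaldehyde, proximity-ligated with BsaI/T4 ligase for 1 h at 37 °C, PCR-amplified and sequenced on an Illumina NextSeq500.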

ELF4, sequence (Q99607 whole entry): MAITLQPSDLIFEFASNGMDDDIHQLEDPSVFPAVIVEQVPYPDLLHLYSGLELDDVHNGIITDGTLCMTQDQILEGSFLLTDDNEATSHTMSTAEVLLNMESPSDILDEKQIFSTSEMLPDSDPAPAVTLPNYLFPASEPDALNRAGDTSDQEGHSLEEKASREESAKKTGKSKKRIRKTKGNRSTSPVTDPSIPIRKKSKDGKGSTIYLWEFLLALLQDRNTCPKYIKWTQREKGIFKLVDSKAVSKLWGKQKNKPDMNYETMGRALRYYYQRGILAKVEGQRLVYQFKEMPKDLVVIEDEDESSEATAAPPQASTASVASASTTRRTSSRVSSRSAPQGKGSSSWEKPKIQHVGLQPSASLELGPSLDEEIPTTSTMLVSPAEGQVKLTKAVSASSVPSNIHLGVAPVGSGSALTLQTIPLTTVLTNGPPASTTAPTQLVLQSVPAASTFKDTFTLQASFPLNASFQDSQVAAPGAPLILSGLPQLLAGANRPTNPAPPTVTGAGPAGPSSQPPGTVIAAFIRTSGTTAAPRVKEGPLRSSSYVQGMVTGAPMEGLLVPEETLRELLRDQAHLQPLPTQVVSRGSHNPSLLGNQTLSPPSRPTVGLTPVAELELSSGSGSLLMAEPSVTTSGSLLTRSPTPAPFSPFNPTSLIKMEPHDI

| Sequence | binding signal |
| --- | --- |
| ACCTAG | 1.06 fold enrichment (6-mer frequency, TF over GST control) |
| GCTAAG | 1.06 fold enrichment (6-mer frequency, TF over GST control) |
| GATTTA | 1.05 fold enrichment (6-mer frequency, TF over GST control) |
| TGGATA | 1.05 fold enrichment (6-mer frequency, TF over GST control) |
| ATAAGA | 1.06 fold enrichment (6-mer frequency, TF over GST control) |
| CTAGAA | 1.05 fold enrichment (6-mer frequency, TF over GST control) |
| GATCTA | 1.04 fold enrichment (6-mer frequency, TF over GST control) |
| GCTAGT | 1.05 fold enrichment (6-mer frequency, TF over GST control) |
| AGATCT | 1.01 fold enrichment (6-mer frequency, TF over GST control) |
| AGCTAG | 1.05 fold enrichment (6-mer frequency, TF over GST control) |
| CTTAAG | 1.07 fold enrichment (6-mer frequency, TF over GST control) |
| TGAAGA | 1.01 fold enrichment (6-mer frequency, TF over GST control) |
| TGATTA | 1.07 fold enrichment (6-mer frequency, TF over GST control) |
| TAGATA | 1.07 fold enrichment (6-mer frequency, TF over GST control) |
| TCGAGC | 1.03 fold enrichment (6-mer frequency, TF over GST control) |
| CCCCAG | 1.04 fold enrichment (6-mer frequency, TF over GST control) |

| Sequence | binding signal |
| --- | --- |
| TGATAG | 1.03 fold enrichment (6-mer frequency, TF over GST control) |
| GCCCGA | 1.02 fold enrichment (6-mer frequency, TF over GST control) |
| GTTCGC | 1.1 fold enrichment (6-mer frequency, TF over GST control) |
| GGATCT | 1.02 fold enrichment (6-mer frequency, TF over GST control) |
| TTAGAT | 1.12 fold enrichment (6-mer frequency, TF over GST control) |
| TTGCCA | 1.07 fold enrichment (6-mer frequency, TF over GST control) |
| TCAATC | 1.06 fold enrichment (6-mer frequency, TF over GST control) |
| ATAAGT | 1.1 fold enrichment (6-mer frequency, TF over GST control) |
| CTAGCC | 1.01 fold enrichment (6-mer frequency, TF over GST control) |
| TTAAGA | 1.05 fold enrichment (6-mer frequency, TF over GST control) |
| GCTGGT | 1.11 fold enrichment (6-mer frequency, TF over GST control) |
| CGTTTA | 1.07 fold enrichment (6-mer frequency, TF over GST control) |
| CGTCTG | 1.05 fold enrichment (6-mer frequency, TF over GST control) |
| TAAGCA | 1.03 fold enrichment (6-mer frequency, TF over GST control) |
| CATGCG | 1.02 fold enrichment (6-mer frequency, TF over GST control) |

Target: T1, ELK4 (Homo sapiens, UniProt P28324-2 1-405)
T1 sequence: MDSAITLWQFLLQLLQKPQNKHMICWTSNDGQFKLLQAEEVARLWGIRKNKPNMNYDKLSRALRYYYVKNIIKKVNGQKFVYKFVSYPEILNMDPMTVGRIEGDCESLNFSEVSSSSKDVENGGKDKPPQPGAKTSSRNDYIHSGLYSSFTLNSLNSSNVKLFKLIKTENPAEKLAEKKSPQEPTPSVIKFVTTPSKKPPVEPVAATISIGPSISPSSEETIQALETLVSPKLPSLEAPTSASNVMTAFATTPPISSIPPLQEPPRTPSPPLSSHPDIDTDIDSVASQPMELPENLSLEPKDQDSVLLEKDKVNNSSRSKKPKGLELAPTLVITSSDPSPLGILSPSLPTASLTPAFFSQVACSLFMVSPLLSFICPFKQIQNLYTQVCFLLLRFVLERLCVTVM
Assay: as above
Details: protein: recombinant; tags: N-terminal GST; dsDNA, one strand shown
Method in brief: as §1

| Sequence | binding signal |
| --- | --- |
| ACCTAG | 1.08 fold enrichment (6-mer frequency, TF over GST control) |
| GCTAAG | 1.18 fold enrichment (6-mer frequency, TF over GST control) |
| GATTTA | 1.02 fold enrichment (6-mer frequency, TF over GST control) |
| TGGATA | 1.07 fold enrichment (6-mer frequency, TF over GST control) |
| ATAAGA | 1.11 fold enrichment (6-mer frequency, TF over GST control) |
| TGAATC | 1.03 fold enrichment (6-mer frequency, TF over GST control) |
| GATCTA | 1.05 fold enrichment (6-mer frequency, TF over GST control) |
| GCTAGT | 1.07 fold enrichment (6-mer frequency, TF over GST control) |
| AGCTAG | 1.01 fold enrichment (6-mer frequency, TF over GST control) |
| TAAGGG | 1.1 fold enrichment (6-mer frequency, TF over GST control) |
| CTTAAG | 1.06 fold enrichment (6-mer frequency, TF over GST control) |
| TAAAGG | 1.07 fold enrichment (6-mer frequency, TF over GST control) |
| AGTCTC | 1.05 fold enrichment (6-mer frequency, TF over GST control) |
| TGAAGA | 1.02 fold enrichment (6-mer frequency, TF over GST control) |
| TGATTA | 1.16 fold enrichment (6-mer frequency, TF over GST control) |
| TAGATA | 1.08 fold enrichment (6-mer frequency, TF over GST control) |

| Sequence | binding signal |
| --- | --- |
| TCGAGC | 1.11 fold enrichment (6-mer frequency, TF over GST control) |
| CCCCAG | 1.24 fold enrichment (6-mer frequency, TF over GST control) |
| TGATAG | 1.02 fold enrichment (6-mer frequency, TF over GST control) |
| GCCCGA | 1.1 fold enrichment (6-mer frequency, TF over GST control) |
| GTTCGC | 1.16 fold enrichment (6-mer frequency, TF over GST control) |
| TTAGAT | 1.23 fold enrichment (6-mer frequency, TF over GST control) |
| TTGCCA | 1.15 fold enrichment (6-mer frequency, TF over GST control) |
| TCAATC | 1.03 fold enrichment (6-mer frequency, TF over GST control) |
| ATAAGT | 1.06 fold enrichment (6-mer frequency, TF over GST control) |
| CTAGCC | 1.1 fold enrichment (6-mer frequency, TF over GST control) |
| GCTGGT | 1.45 fold enrichment (6-mer frequency, TF over GST control) |
| CGTTTA | 1.15 fold enrichment (6-mer frequency, TF over GST control) |
| CGTCTG | 1.08 fold enrichment (6-mer frequency, TF over GST control) |
| TAAGCA | 1.09 fold enrichment (6-mer frequency, TF over GST control) |
| CATGCG | 1.11 fold enrichment (6-mer frequency, TF over GST control) |

Target: T2, ETV2 (Homo sapiens, UniProt O00321 1-342)
T2 sequence: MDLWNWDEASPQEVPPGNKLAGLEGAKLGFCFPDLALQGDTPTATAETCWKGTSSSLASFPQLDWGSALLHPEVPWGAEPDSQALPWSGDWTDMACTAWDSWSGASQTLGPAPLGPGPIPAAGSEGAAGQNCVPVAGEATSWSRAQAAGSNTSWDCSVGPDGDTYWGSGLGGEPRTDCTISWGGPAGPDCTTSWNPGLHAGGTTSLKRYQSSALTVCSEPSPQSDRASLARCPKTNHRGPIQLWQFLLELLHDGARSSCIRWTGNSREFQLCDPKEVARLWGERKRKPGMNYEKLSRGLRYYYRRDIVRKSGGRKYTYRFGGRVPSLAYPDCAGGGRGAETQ
Assay: as above
Details: protein: recombinant; tags: N-terminal GST; dsDNA, one strand shown
Method in brief: as §1

| Sequence | binding signal |
| --- | --- |
| GCTAAG | 1.07 fold enrichment (6-mer frequency, TF over GST control) |
| GATTTA | 1.05 fold enrichment (6-mer frequency, TF over GST control) |
| TGGATA | 1.02 fold enrichment (6-mer frequency, TF over GST control) |
| ATAAGA | 1.03 fold enrichment (6-mer frequency, TF over GST control) |
| CTAGAA | 1.03 fold enrichment (6-mer frequency, TF over GST control) |
| GATCTA | 1.11 fold enrichment (6-mer frequency, TF over GST control) |
| GCTAGT | 1.07 fold enrichment (6-mer frequency, TF over GST control) |
| AGATCT | 1.11 fold enrichment (6-mer frequency, TF over GST control) |
| AGCTAG | 1.12 fold enrichment (6-mer frequency, TF over GST control) |
| CTTAAG | 1.13 fold enrichment (6-mer frequency, TF over GST control) |
| TGATTA | 1.07 fold enrichment (6-mer frequency, TF over GST control) |
| TAGATA | 1.12 fold enrichment (6-mer frequency, TF over GST control) |
| TCGAGC | 1.04 fold enrichment (6-mer frequency, TF over GST control) |
| CCCCAG | 1.04 fold enrichment (6-mer frequency, TF over GST control) |
| TGATAG | 1.09 fold enrichment (6-mer frequency, TF over GST control) |
| GTTCGC | 1.11 fold enrichment (6-mer frequency, TF over GST control) |
| TTAGAT | 1.16 fold enrichment (6-mer frequency, TF over GST control) |
| TCAATC | 1.13 fold enrichment (6-mer frequency, TF over GST control) |
| ATAAGT | 1.05 fold enrichment (6-mer frequency, TF over GST control) |
| CTAGCC | 1.06 fold enrichment (6-mer frequency, TF over GST control) |
| TTAAGA | 1.15 fold enrichment (6-mer frequency, TF over GST control) |
| GCTGGT | 1.1 fold enrichment (6-mer frequency, TF over GST control) |
| CGTTTA | 1.03 fold enrichment (6-mer frequency, TF over GST control) |
| GATCAA | 1.19 fold enrichment (6-mer frequency, TF over GST control) |
| CGTCTG | 1.23 fold enrichment (6-mer frequency, TF over GST control) |
| CATGCG | 1 fold enrichment (6-mer frequency, TF over GST control) |

Target: T3, ELF3 (Homo sapiens, UniProt P78545 1-371)
T3 sequence: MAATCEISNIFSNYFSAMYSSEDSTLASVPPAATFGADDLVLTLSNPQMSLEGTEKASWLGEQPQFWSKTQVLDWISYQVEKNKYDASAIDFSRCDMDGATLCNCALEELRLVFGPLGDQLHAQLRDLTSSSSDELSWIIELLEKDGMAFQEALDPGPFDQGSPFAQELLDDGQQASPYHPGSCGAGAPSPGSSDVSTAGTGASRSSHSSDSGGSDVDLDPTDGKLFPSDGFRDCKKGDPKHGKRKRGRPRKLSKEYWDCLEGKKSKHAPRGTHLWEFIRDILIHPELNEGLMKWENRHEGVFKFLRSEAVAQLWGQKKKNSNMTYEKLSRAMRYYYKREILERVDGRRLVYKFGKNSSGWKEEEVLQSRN
Assay: as above
Details: protein: recombinant; tags: N-terminal GST; dsDNA, one strand shown
Method in brief: as §1

| Sequence | binding signal |
| --- | --- |
| ACCTAG | 1.02 fold enrichment (6-mer frequency, TF over GST control) |
| GATTTA | 1.02 fold enrichment (6-mer frequency, TF over GST control) |
| TGGATA | 1.16 fold enrichment (6-mer frequency, TF over GST control) |
| ATAAGA | 1.04 fold enrichment (6-mer frequency, TF over GST control) |
| CTAGAA | 1.03 fold enrichment (6-mer frequency, TF over GST control) |
| GATCTA | 1.07 fold enrichment (6-mer frequency, TF over GST control) |
| GCTAGT | 1.04 fold enrichment (6-mer frequency, TF over GST control) |
| AGATCT | 1.09 fold enrichment (6-mer frequency, TF over GST control) |
| AGCTAG | 1.1 fold enrichment (6-mer frequency, TF over GST control) |
| TAAGGG | 1.09 fold enrichment (6-mer frequency, TF over GST control) |
| TAAAGG | 1.1 fold enrichment (6-mer frequency, TF over GST control) |
| TGATTA | 1.18 fold enrichment (6-mer frequency, TF over GST control) |
| TAGATA | 1.08 fold enrichment (6-mer frequency, TF over GST control) |
| TCGAGC | 1 fold enrichment (6-mer frequency, TF over GST control) |
| CCCCAG | 1.16 fold enrichment (6-mer frequency, TF over GST control) |
| GCCCGA | 1.21 fold enrichment (6-mer frequency, TF over GST control) |
| TTAGAT | 1.05 fold enrichment (6-mer frequency, TF over GST control) |
| TTGCCA | 1.17 fold enrichment (6-mer frequency, TF over GST control) |
| TCAATC | 1.09 fold enrichment (6-mer frequency, TF over GST control) |
| ATAAGT | 1.09 fold enrichment (6-mer frequency, TF over GST control) |
| CTAGCC | 1.04 fold enrichment (6-mer frequency, TF over GST control) |
| GCTGGT | 1.16 fold enrichment (6-mer frequency, TF over GST control) |
| CGTTTA | 1.09 fold enrichment (6-mer frequency, TF over GST control) |
| CATGCG | 1.29 fold enrichment (6-mer frequency, TF over GST control) |
